Source: PubChem
Tau fil binding – tau filament binding | P10636 | recombinant tau filaments, thioflavin S fluorescence, 15 h; filaments grown with octadecylsulfate alongside compound | Potency, µM (series often up to 57.1 µM), inactives show top-dose activity change, negative = inhibition | hit rate 2% among 71,000 | AID 596;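 also: potency is read from the fitted curve at half-maximal effect; % is scaled to controls: 0 for no effect and ±100 for the full control effect; actives lower thioflavin S fluorescence by blocking filaments or displacing dye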
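Read-out: ThS fluorescence, 450 nm excitation/510 nm emission; lower signal marks blocked filament formation or displaced dye. Tau at 1 uM with 30 uM ODS, 10 uM ThS, 5 mM DTT, 100 mM NaCl, 10 mM HEPES pH 7.4; 15 h, 37 C.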
ALOX15 inhib – inhibitors of human 15-lipoxygenase (ALOX15). purified 15hLO-1, xylenol orange hydroperoxide absorbance. Potency, µM (top dose mostly 57.1 µM), for inactives: at the highest dose activity change, negative = inhibition, most hits filed as inhibitors. hit rate 1.4% among 74,000. AID 887; also: potency is read from the fitted curve at half-maximal effect; % is scaled to controls: 0 for no effect and ±100 for the full control effect; nearly all actives have a fitted effect of over 55% in size
Target sequence (P16050 whole entry, looked up): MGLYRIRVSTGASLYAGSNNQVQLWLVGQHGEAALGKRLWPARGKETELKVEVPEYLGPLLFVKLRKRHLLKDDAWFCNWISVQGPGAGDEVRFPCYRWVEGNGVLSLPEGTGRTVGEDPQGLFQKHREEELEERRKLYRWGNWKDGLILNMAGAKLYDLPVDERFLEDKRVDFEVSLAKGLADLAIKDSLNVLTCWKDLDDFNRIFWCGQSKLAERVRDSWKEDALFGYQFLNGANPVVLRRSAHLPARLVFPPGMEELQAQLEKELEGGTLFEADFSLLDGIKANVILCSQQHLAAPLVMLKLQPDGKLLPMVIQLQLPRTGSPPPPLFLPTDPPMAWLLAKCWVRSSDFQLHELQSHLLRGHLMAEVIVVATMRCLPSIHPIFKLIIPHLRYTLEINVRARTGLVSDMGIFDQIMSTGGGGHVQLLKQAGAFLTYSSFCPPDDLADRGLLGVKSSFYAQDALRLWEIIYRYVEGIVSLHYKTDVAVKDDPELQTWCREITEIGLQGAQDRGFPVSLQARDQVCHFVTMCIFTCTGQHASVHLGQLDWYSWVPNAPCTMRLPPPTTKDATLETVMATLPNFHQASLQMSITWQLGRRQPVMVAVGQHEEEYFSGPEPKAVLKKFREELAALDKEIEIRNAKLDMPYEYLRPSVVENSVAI
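Readout: Fe(III)-xylenol orange absorbance, 573-to-405 nm ratio as reaction progress. Enzyme 40 nM purified human 15hLO-1, substrate 50 uM arachidonic acid, 6 min RT after 15 min compound preincubation; Hepes pH 7.5 buffer with Triton X-100.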
Epigenetic mod – derepresses silenced GFP locus in mouse C127i cells; mouse C127i GFP locus derepression, cytometry, 30 h; Potency, µM (titrated, usually from 46.1 µM), for the others: top-dose GFP derepression (activation); hit rate 0.09% among 68,000; AID 597; also: % of control where 0% means no effect
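Derepression screen: silenced CMV-GFP reporter in murine C127i cells, 30 h compound incubation at 37 C, washed cells imaged by laser-scanning cytometer to enumerate GFP-expressing objects of 20 to 120 um.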
HBB splicing – alters splicing of the hemoglobin beta chain. HBB splicing reporter cell assay, activation; EGFP reporter with mutant IVS2-654 intron; response scale: normalised to 500 nM splice-correcting PNA. Potency, µM (series often up to 46.1 µM), inactives show at the highest dose activation, hits mostly activators. hit rate 0.06% among 65,000; also: potency is read from the fitted curve at half-maximal effect; 0% is about no effect
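Compounds were applied for 2 days to HeLa EGFP-654 cells, 500/well in Optimem with 2% FCS. The reporter's EGFP is disrupted by mis-splicing of beta-globin intron IVS2-654. Readout: summed well GFP fluorescence from 488 nm laser scanning; reference was 500 nM antisense […] 654 PNA.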
UbGFP stabilizer – proteasome inhibitors stabilizing ubiquitin-GFP reporter. Potency, µM (top dose mostly 45.9 µM), for inactives: at the top dose activation (GFP accumulation), usual class: activators. Ubiquitin-GFP reporter cells, proteasome inhibition, GFP fluorescence; response scale: untreated = 0%, 10 µM MG-132 = 100%. 67,000 tested, under 10 active. AID 526; active = well fitted activation curve with a large enough effect, not every such curve was filed as active; inconclusive = small, poorly fitted or top-dose-only effect, or another doubt; inactive = no such curve, though single readings can be large or run the other way; also: potency is read from the fitted curve at half-maximal effect
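Proteasome blockade was scored as a rise in GFP-expressing U2OS cells carrying a ubiquitin(G76V)-GFP construct, imaged after 4 hr compound treatment at 37 °C across a 46 uM–2.9 nM series.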
DNA Pol III inh – inhibitors of bacterial DNA polymerase III holoenzyme. AID 603. Potency, µM (series often up to 57.1 µM), without a hit: at the top dose activity change, negative = inhibition. reconstituted DNA polymerase III holoenzyme replication, biochemical. hit rate 0.25% among 71,000; also: potency is read from the fitted curve at half-maximal effect; % is scaled to controls: 0 for no effect and ±100 for the full control effect
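Reconstituted *E. coli* holoenzyme (0.35 nM Pol III, 1 nM beta, 154 nM SSB, 2 nM primase) was preincubated with compound for 15 min at RT. Synthesis on 1.4 nM ssM13Gori ran 35 min, then was stopped with PicoGreen/EDTA and read as dsDNA fluorescence.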
* marks the source's active call; other numbers are inactive results; i = inactive; ? = inconclusive; · = no result given; ! = not active in a repeat; [ ] = dose if it differs, or a comment. In the library only some 3.2% were active in any assay of this set; here they are far more common. Unless noted, calls follow the shape of the dose curve; as a rule, active = well fitted curve in the direction sought with a large enough effect; inconclusive = small, poorly fitted or top-dose-only effect, or another doubt; inactive = no such curve, though single readings can be large; an effect the other way counts as inactive or inconclusive.

SMILES	Tau fil binding	ALOX15 inhib	Epigenetic mod	HBB splicing	UbGFP stabilizer	DNA Pol III inh
O=C1CC(Nc2ccc(N3CCOCC3)cc2)C(=O)N1c1cccc(C(F)(F)F)c1 (stereo unspecified)	-11%	?	·	-1%	3%	-8%
Oc1ccc(COCc2ccccc2)c2cccnc12	-13%	6%	3.2µM*	·	8%	-5%
Cc1cc(C)c2cc(C#N)c(SCC(=O)NCc3ccco3)nc2c1	20µM*	?	4%	·	-3%	-20%
CC(C)c1ccc(-c2nnn(CCC(=O)O)n2)cc1	3%	1.6µM*	0%	0%[57.5 µM]	-2%	-1%
CC(C)C1=CC2=CC[C@@H]3[C@@](C)(C(=O)O)CCC[C@]3(C)C2CC1 (stereo partly specified)	·	7.9µM*	·	·	·	·
COc1cc(/C=C\C(=O)N2CCCCC2=O)cc(OC)c1OC	?	·	-2%[9.22 µM]	·	-5%	-3%
CC(=O)Nc1cccc(C(=O)Oc2cccc(C)c2)c1O	-5%	16µM*	0%	0%	5%	0%
CCOc1ccc2[nH]c(=O)c(=O)[nH]c2c1	10µM*	2%	0%	-1%	-2%	-8%
CC(=O)C1=C(C)NC(SCC(=O)c2ccc(Cl)cc2)=C(C#N)C1c1ccco1 (stereo unspecified)	167%	13µM*	-4%	9%	4%	3%
O=C(Nc1ccc2ncccc2c1)Nc1ccc2ncccc2c1	3%[11.4 µM]	1%[11.4 µM]	0%[9.22 µM]	2%[9.22 µM]	0%[9.17 µM]	-18%[11.4 µM]
COc1ccc(Oc2ncc3nc(-c4cc(F)cc(F)c4)c(=O)n(C4CC4)c3n2)cc1	20µM*	6%	3%[9.22 µM]	-1%	0%	-8%
O=C1C2C3C=CC(C3=C3CCCCC3)C2C(=O)N1Cc1ccccc1 (stereo unspecified)	-11%	-19%	-3%	0%	-4%	0%
O=C(CN1C2=NCCN2c2ccccc21)C12CC3CC(CC(C3)C1)C2	38%	-26%	-1%	4%	0%	2%
c1cncc(-c2ccc3ncnc(NC4CCNCC4)c3c2)c1	3%	11%	-1%[9.22 µM]	0%	-3%	-3%
Clc1nc(NCCc2ccccc2)c2ncn(-c3ccccc3)c2n1	24%[11.4 µM]	·	9%[9.22 µM]	-2%[9.22 µM]	-7%[9.17 µM]	-7%[11.4 µM]
FC(F)(F)c1cc(-c2ccc3c(c2)OCO3)nc(NCc2ccco2)n1	-10%	20µM*	-2%	7%	1%	-9%
COCC(=O)NCc1ccc2c(c1)cc(C)n2C	22%	?	6%	0%	-5%	2%
O=C(O)CCc1ccc(-c2ccccc2)[nH]1	-7%[11.4 µM]	-19%[11.4 µM]	5%[9.22 µM]	2%[9.22 µM]	-4%[9.17 µM]	-5%[11.4 µM]
CN1CCN(c2ccnc(-c3ccoc3)n2)CC1	-11%	16µM*	-3%[9.22 µM]	1%	-8%	-2%
O=C(NC1CCS(=O)(=O)C1)OC1CCCCC1 (stereo unspecified)	-4%	4%	0%	·	-5%	0.5µM*
COc1cccc(-c2cc(=O)c3cc(O)ccc3o2)c1	32µM*	6%[25.6 µM]	-2%[9.22 µM]	·	-9%	-14%
Cc1cc(C)n(-c2nc(Nc3ccccc3)nc(-n3nc(C)cc3C)n2)n1	0%	51%	3%	·	0%	-12%
CC1CCC2C(=O)N3C(CCC(C)C3c3ccc(-c4ccco4)cc3)C(=O)N2C1c1ccc(-c2ccco2)cc1 (stereo unspecified)	·	2.5µM*	·	3%[9.22 µM]	·	·
S=C(Nc1ccccn1)c1ccccn1	25µM*	-17%	4µM*	0%[9.22 µM]	5%	-4%
CCn1c(=O)[nH]c2cc(C(=O)N3CCN(c4ccccc4)CC3)ccc2c1=O	2%	0%	3%	0%	-9%	-5%
SMILES	Tau fil binding	ALOX15 inhib	Epigenetic mod	HBB splicing	UbGFP stabilizer	DNA Pol III inh
CN1CCC(CNC(=O)c2ccc(Cc3nc4ccccc4[nH]3)cc2)CC1	·	-2%	·	·	·	·
CCOC(=O)c1cnc2c(C(=O)OC)cccc2c1NCc1ccco1	13µM*	-10%	6%	1%	2%	-10%
O=C(O)CCC(=O)c1ccc[nH]1	3%[11.4 µM]	10%[11.4 µM]	-6%[9.22 µM]	-3%[9.22 µM]	-1%[9.17 µM]	-6%[11.4 µM]
CN(C)c1ccc(-c2nc(NC3CCNCC3)c3ccccc3n2)cc1	i	-10%	9%[9.22 µM]	?	3%	?
O=S(=O)(O)c1ccc(NN(c2c(O)ccc3ccccc23)S(=O)(=O)O)cc1	-5%[11.4 µM]	22%[11.4 µM]	2%[9.22 µM]	-1%[9.22 µM]	-4%[9.17 µM]	-12%[11.4 µM]
Cc1cccc(NC(=O)Nc2ccc(C#N)cc2)n1	118%	-4%	10%	-1%	-4%	25µM*
COC(=O)C1=C(C)N(Cc2ccccc2)[C@]23O[C@](C(=O)OC)(C(=O)N2C1c1ccccc1)C1CCOC(=O)C13 (stereo partly specified)	·	2%[11.4 µM]	·	0%[9.22 µM]	·	·
Cc1cccc(Cl)c1NC[C@H](O)CN1CCN(C)CC1	3%[11.4 µM]	3%[11.4 µM]	-1%[9.22 µM]	3%[9.22 µM]	-4%[9.17 µM]	-7%[11.4 µM]
CCc1cc(C(C)=O)c(O)cc1OCCCCCC(C)(C)c1nn[nH]n1	·	20µM*	·	-1%	·	·
CCOC(=O)Cc1csc(-n2sc3ccccc3c2=O)n1	-27%	0.2µM*	1%	-5%	-1%	-7%
CCOC(=O)SC1=N/C(=C\c2ccc(N(C)C)cc2)C(=O)S1	3.2µM*	-29%	0%	5%	-5%	-4%
CSc1ccc2c(c1)N(CCC1CCCCN1C)c1ccccc1S2 (stereo unspecified)	·	-12%	-2%[20.6 µM]	·	·	·
Oc1c(C(O)(c2ccccc2)c2ccc3ccccc3c2O)ccc2ccccc12	1.3µM*	-28%[11.4 µM]	-3%[9.22 µM]	2%[9.22 µM]	3%[9.17 µM]	-7%[11.4 µM]
CCOc1cc(S(=O)(=O)NCc2ccc3c(c2)OCO3)c(C)cc1C	16µM*	-12%	1%	0%	15%	-3%
CC(C)COC(=O)C(C#N)c1nc2ccccc2nc1N1CCN(Cc2ccccc2)CC1 (stereo unspecified)	2µM*	5%	0%	3%[1.84 µM]	15%	-1%
CCc1ccc2oc(-c3cc(N)cc(C)c3O)nc2c1	13µM*	-17%	0%	0%	-4%	0%
COc1ccc2c(c1)[n+]([O-])c(/C(C)=N/NC(N)=S)c(C)[n+]2[O-]	-22%[11.4 µM]	-7%[11.4 µM]	0%[9.22 µM]	0%[9.22 µM]	9%[9.17 µM]	-12%[11.4 µM]
CN(C)c1nc(-c2cccc(NS(C)(=O)=O)c2)nc2ccccc12	1%	-2%	2%[9.22 µM]	0%	-2%	-5%
